Data reported in PubChem BioAssay AID1486 (The Scripps Research Institute Molecular Screening Center, 2009).
In all, about 220,000 compounds went through this assay and about 2,400 (1.1%) were called active. This excerpt belongs to a sample that is enriched for actives. Unmarked numbers belong to inactive results.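 Rule for the calls: active = inhibition above a per-campaign cutoff, the mean inhibition of all tested compounds plus 3 SD (cut at about 27% in these data); inactive = the rest.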

assay: parental Ba/F3 cell viability inhibition, counter-screen for JAK2V617F inhibitor project, murine pro-B, CellTiter-Glo luminescence (AID 1486); conditions: CellTiter-Glo ATP luminescence, at 5.6 µM, active compounds read high;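 note: 0% = DMSO wells and 100% = JAK Inhibitor I control wells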

Compared with `O=C(CSc1ccc(C(F)(F)F)cc1[N+](=O)[O-])NCCOc1ccccc1`, `O=C(O)CCCC(=O)Nc1ccc(Oc2cccc(C(F)(F)F)c2)nc1` is lower in inhibition: 3.21% for the first, -1.72% for the second.

Compared with `C/C(=N\N1CCN(Cc2ccc(C)cc2)CC1)c1ccco1`, `CCOC(=O)C1(S(=O)(=O)c2ccccc2)CCN(Cc2ccccc2)CC1` is higher in inhibition: 3.54% for the first, 8.01% for the second.

First: Cc1ccc(C(=O)Nc2nc(N)n(-c3ccccc3)n2)cc1
Second: O=C(Nc1ccccc1Cl)c1ccc2nsnc2c1
The inhibition of the first is lower: -1.21% for the first, 9.68% for the second.

First: COc1cc(Cl)c(C)cc1NC(=O)[C@@H]1CCCN1C(=O)c1cccs1
Second: COC(=O)C1CCN(C(=O)c2cc(=O)[nH]c3ccccc23)CC1
The inhibition of the first is higher: 6.13% for the first, 5.12% for the second.

Going from `COC(=O)Nc1ccc(S(=O)(=O)N2CCN(CCN3C(=O)C4C5C=CC(C5)C4C3=O)CC2)cc1` (stereo not given) to `COc1cc2c(cc1OC)CN(C(=O)c1ccc(S(=O)(=O)N3CCCCCC3)cc1)CC2`, the inhibition rises from 5.02% to 10%.

First: COC(=O)CCNC(=O)c1ccc2[nH]c(C)c(C)c2c1
Second: O=C(COC(=O)CCCNC(=O)c1ccc(Cl)cc1)Nc1cc(Cl)ccc1Cl
The inhibition of the first is higher: 3.29% for the first, 2.29% for the second.

Going from `CCOC(=O)c1[nH]c2c(c1C)C(=O)CC(c1ccc(N(C)C)cc1)C2` (stereo not given) to `CCOC(=O)c1[nH]c2c(c1-c1ccccc1)C(=O)CC(c1ccc(Cl)cc1)C2` (stereo not given), the inhibition rises from 4.47% to 8.29%.

Compared with `CCOC(=O)C1=C(C)NC(=S)NC1c1cccs1` (stereo not given), `CCOC(=O)c1cn(Cc2cccc(C)c2)nn1` is lower in inhibition: 3.93% for the first, 2.15% for the second.

First: COc1cc(C2CC(=O)c3cnc(NC(C)=O)nc3C2)cc(OC)c1OC (stereo not given)
Second: COc1ccc(C2CC(=O)Nc3cc(C)c(C)cc32)c(OC)c1OC (stereo not given)
The inhibition of the first is lower: 2.9% for the first, 3.54% for the second.

Compared with `CCOC(=O)C1=C(CC)OC(N)=C(C#N)C1c1ccc(F)cc1F` (stereo not given), `CCN(CC)C(=O)CSC(Nc1cccc(F)c1)=C(C#N)C#N` is lower in inhibition: 0.94% for the first, -0.34% for the second.

Going from `Cc1ccc(S(=O)(=O)N2CCCC2C(=O)OCc2nc3sc(C)c(C)c3c(=O)[nH]2)cc1` (stereo not given) to `Cc1ccc(-c2nc(SCC(=O)Nc3ccccc3OC(F)F)c3c(C)c(C(=O)O)sc3n2)cc1`, the inhibition falls from 3.55% to 1.45%.

First: O=C1CCCCC1C(=O)c1ccccc1 (stereo not given)
Second: CS(=O)(=O)N1CCN(C(=O)Cc2ccccc2)CC1
The inhibition of the first is higher: 0.06% for the first, -0.7% for the second.

Going from `Cc1nc(/N=C(\N)NC(=O)NC2CCCCC2)nc2ccccc12` to `O=C(Nc1cccc(S(=O)(=O)NC2=NCCC2)c1)C1CCCCC1`, the inhibition falls from 4.49% to -1.01%.

Compared with `COc1ccc(NC(=O)Nc2ccc3nc(C)c(C)nc3c2)cc1`, `Cc1cc(C)cc(OCC(=O)Nc2ccc(S(=O)(=O)Nc3ccccn3)cc2)c1` is lower in inhibition: 1.19% for the first, -1.55% for the second.

Compared with `O=C(NNC(=O)c1cnccc1C(F)(F)F)c1ccc(Cl)cc1`, `O=C(c1ccc(Cl)cc1)N1N=C(c2ccccn2)CC1(O)C(F)(F)F` (stereo not given) is higher in inhibition: -1.83% for the first, 0.67% for the second.

Going from `COc1cccc(Cn2cnc3c([N+](=O)[O-])c(C)c(C)cc32)c1` to `COC(=O)C(C)Sc1nc2c(c(=O)n(C)c(=O)n2C)n1Cc1cccc(C)c1` (stereo not given), the inhibition falls from 9.27% to 4%.

Going from `CCN(CC)S(=O)(=O)c1ccc(OC(C)C)c(N)c1` to `Cc1cc(OCCN2CCCC2)ccc1C(C)C`, the inhibition falls from 5.49% to 1.72%.

First: COCCOC(=O)C1=C(C)NC(=O)CC1c1cc2c(cc1Br)OCO2 (stereo not given)
Second: COc1cc2c(cc1/C=C1/NC(=O)N(c3ccccc3)C1=O)OCO2
The inhibition of the first is lower: 3.68% for the first, 10.5% for the second.

Going from `COc1ccc(F)cc1S(=O)(=O)Nc1ccc2c(c1)OCO2` to `CC1Cc2ccccc2N1CC(=O)Nc1ccc2c(c1)OC(F)(F)O2` (stereo not given), the inhibition rises from 3.23% to 4.14%.

Compared with `Cc1cc(C)c2nc(-c3cccnc3)cc(C(=O)Nc3ccc(S(=O)(=O)Nc4onc(C)c4C)cc3)c2c1`, `Cc1ccc(OCC(=O)Nc2ccc(S(=O)(=O)Nc3ccccn3)cc2)cc1` is lower in inhibition: 8.53% for the first, 0.56% for the second.

Compared with `O=C(CN1CCCCC1)Nc1ccccc1Cl`, `COc1cccc(OC)c1C(=O)Nc1ccc(N2CCCCC2)cc1` is higher in inhibition: 5.49% for the first, 9.75% for the second.

Going from `N#C/C(=C\c1ccc(N2CCOCC2)o1)C(=O)N1CCOCC1` to `O=C(NCC1CCCCC1)c1cc(S(=O)(=O)N2CCCCC2)ccc1N1CCOCC1`, the inhibition rises from 4.08% to 8.85%.

Compared with `Cc1cc(OCCCC(=O)NCCN2C(=O)S/C(=C\c3cccnc3)C2=O)ccc1Cl`, `O=C(Cn1c(COc2ccccc2)nc2ccccc21)Nc1cc(Cl)c(Cl)cc1Cl` is lower in inhibition: 6.03% for the first, 2.68% for the second.

Going from `O=C(O)Cc1csc(NC(=O)CSc2nnnn2-c2ccc(O)cc2)n1` to `O=C(COC(=O)c1cc(=O)[nH]c2ccccc12)Nc1nc(-c2cccc(Br)c2)cs1`, the inhibition rises from -4.21% to 3.32%.

Going from `Cc1ccc(C(C)C)cc1OCCN1CCCC1` to `COc1ccc(C(=O)NC(=S)Nc2ccc(N3CCCC3)cc2)cc1OC`, the inhibition falls from 5.38% to 3.89%.

Compared with `CC1=C/C(=N\S(=O)(=O)c2ccccc2)C(C(C)C)=CC1=O`, `CC1=CC(C)(C)NC(=S)N1NC(=O)c1ccccc1Cl` is lower in inhibition: 5.54% for the first, -3.65% for the second.

First: CCN(CC)CCNCc1ccc(OCc2ccc(Cl)nc2)c(OC)c1
Second: CCN(CC)CCn1c(N)c(S(=O)(=O)c2ccccc2)c2nc3ccccc3nc21
The inhibition of the first is lower: 2.52% for the first, 5.27% for the second.

Compared with `COc1cc2c(cc1O)[C@H](Cc1ccc(Oc3cc(C[C@@H]4NCCc5cc(OC)c(O)cc54)ccc3O)cc1)NCC2`, `COc1cc2c(cc1OC)CN(C(=O)c1cc(=O)c3ccccc3o1)CC2` is higher in inhibition: 5.61% for the first, 24.8% for the second.

Compared with `COC(=O)C1=C(NC(=O)C(C)(C)C)CCS1`, `CCOC(=O)c1ccc(NNC(C)=O)c([N+](=O)[O-])c1` is higher in inhibition: -0.46% for the first, -0.42% for the second.

Going from `O=C(O)c1cccnc1Sc1ncnc2sc3c(c12)CCC3` to `Nc1nc(Sc2ncccc2[N+](=O)[O-])n[nH]1`, the inhibition rises from -7.35% to -0.31%.

Going from `Cc1ccccc1CS(=O)(=O)CC1(O)CCN(C(=O)c2cccc(C(F)(F)F)c2)CC1` to `Cc1csc(NC(=O)NC2(C(F)(F)F)Oc3ccccc3O2)n1`, the inhibition rises from -1.41% to 13.6%.

Going from `Cn1c(=O)c2c(nc(NCCc3ccccc3)n2Cc2ccccc2)n(C)c1=O` to `COc1ccc(Nc2cc(=O)n(-c3ccccc3)c3c2c(=O)n(C)c(=O)n3C)cc1`, the inhibition falls from 6.77% to 4.99%.

Going from `Cc1c(C(=O)Nc2cccc(Cl)c2)cn2c(nc3ccccc32)c1C#N` to `COc1ccccc1C(=O)Nc1nc2nc(-c3ccccc3)cc(=O)n2[nH]1`, the inhibition rises from 2.67% to 2.81%.

First: Cc1cc(C)nc(S/C=C/C(=O)c2ccccc2)n1
Second: CC1(C)CCSC(/C=C/c2ccccc2)=N1
The inhibition of the first is higher: 6.81% for the first, -2.99% for the second.

First: COc1ccc(Cl)cc1CSc1ncn[nH]1
Second: Nc1scc[n+]1Cc1cccc2cccnc12
The inhibition of the first is higher: -3.75% for the first, -7.17% for the second.

Compared with `COc1ccc(N2CCN(Cc3cc(=O)oc4ccc5ccccc5c34)CC2)cc1`, `CCOCCCn1c(NN)nc2ccccc2c1=O` is lower in inhibition: 5.38% for the first, 1.96% for the second.

Compared with `c1cnn(-c2cc(N3CCOCC3)ncn2)c1`, `COn1c(=O)c(=O)n(OC)c2ccccc21` is lower in inhibition: 5.98% for the first, 3.35% for the second.

Going from `CC1(C)C=C2[C@H]3CC[C@@H]4[C@@]5(C)CCC(=O)C(C)(C)[C@@H]5CC[C@@]4(C)[C@]3(C)CC[C@@]2(C(=O)O)CC1` to `O=C(NNC(=O)C1C2CCC(C2)C1C(=O)O)c1ccc(Cl)cc1` (stereo not given), the inhibition falls from 4.85% to 2.39%.

In the case of `CC#CC[N+](C)(C)CCCCCC`, the inhibition is reported as 43.8% (active).
In the case of `CCCOC(=O)c1[nH]c2c(c1C)C(=O)CC(c1cccs1)C2` (stereo not given), the inhibition is reported as 75.9% (active).
For `CCCOC(=O)c1[nH]c2c(c1C)C(=O)CC(c1cc(OC)c(OC)c(OC)c1)C2` (stereo not given), the inhibition was 41.3% (active).
In the case of `COc1ccc2nc(/N=C(\N)NC(=O)Nc3ccccc3)nc(C)c2c1`, the inhibition is reported as 31.6% (active).
For `Cc1cccc(Cn2cnc3c(N)c(C)c(C)cc32)c1`, the inhibition was 32.6% (active).
For `CCCOc1ccccc1C1CC(=O)Nc2cc3c(cc21)OCO3` (stereo not given), the inhibition was 71.8% (active).
With `COc1ccccc1C1C2=C(COC2=O)Nc2cc3c(cc21)OCO3` (stereo not given) the inhibition was 80.4% (active).
In the case of `O=C(Nc1ccccc1Cl)/C(Cl)=C(\Cl)S(=O)c1ccccc1` (stereo not given), the inhibition is reported as 104% (active).
For `Cc1cc(OCCN2CCCC2)cc(C(C)C)c1`, the inhibition was 93.8% (active).
With `CC1=C/C(=N\OS(=O)(=O)c2ccccc2)C=CC1=O` the inhibition was 32.1% (active).
In the case of `CC[C@H]1CN2CCc3cc(OC)c(OC)cc3[C@@H]2C[C@@H]1C[C@H]1NCCc2cc(OC)c(OC)cc21`, the inhibition is reported as 100% (active).
With `CCOc1cc(C(=O)N2CCc3cc(OC)c(OC)cc3C2)ccc1OC(F)F` the inhibition was 78.2% (active).
For `CC(C)CC(=O)N1CCC(O)(CS(=O)(=O)Cc2ccccc2)CC1`, the inhibition was 50.5% (active).
For `CCCCNc1nc2c(c(=O)n(C)c(=O)n2C)n1Cc1cccc(OC)c1`, the inhibition was 48.4% (active).
With `O=C(/C=C/Sc1ncn[nH]1)c1ccc(Cl)cc1` the inhibition was 59.2% (active).
In the case of `COc1ccc(Nc2cc(=O)oc3ccccc23)cc1`, the inhibition is reported as 50.9% (active).
With `O=C(Nc1cc(N2CCOCC2)ncn1)NC1(C(F)(F)F)Oc2ccc(Cl)cc2O1` (stereo not given) the inhibition was 42.3% (active).
For `Cc1ccc(S(=O)(=O)Nc2ccc3ncccc3c2)cc1`, the inhibition was 37.5% (active).
In the case of `COc1cccc(C(=O)Nc2ccc(N3CCCC3)cc2)c1`, the inhibition is reported as 45.8% (active).
